# From PubChem
# In the library only some 21% were active in any assay of this set; here they are far more common.
# MRP resist rev: reverses drug resistance mediated by MRP; H69AR cells + 2 uM doxorubicin, CellTiter-Glo, 72 h; differential viability (reversal), % at 10 µM; 85,000 compounds, 0.04% hits; AID 602;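 active = viability drop by adding the cancer drug above about 55%, with treated viability meeting a 40% cutoff, limit read from the data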;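 also: viability without doxorubicin minus viability with 2 µM doxorubicin for each compound; larger differential means the compound sensitizes cells more to doxorubicin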
# CYP2C19 activ: increases human CYP2C19 enzyme activity; P33261; recombinant CYP2C19, luciferin-H EGE luminescence; stronger effect = higher value; 0 = fully inhibited enzyme, 1 = untreated enzyme; activation factor at 5 µM; 96,000 tested, under 10 active; AID 1025;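 active = activation factor of at least 2 at 5 µM in the primary screen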;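 also: 0 = wells with 2.5 mM tranylcypromine and 1 = vehicle-only wells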
# Target sequence (P33261 whole entry, looked up): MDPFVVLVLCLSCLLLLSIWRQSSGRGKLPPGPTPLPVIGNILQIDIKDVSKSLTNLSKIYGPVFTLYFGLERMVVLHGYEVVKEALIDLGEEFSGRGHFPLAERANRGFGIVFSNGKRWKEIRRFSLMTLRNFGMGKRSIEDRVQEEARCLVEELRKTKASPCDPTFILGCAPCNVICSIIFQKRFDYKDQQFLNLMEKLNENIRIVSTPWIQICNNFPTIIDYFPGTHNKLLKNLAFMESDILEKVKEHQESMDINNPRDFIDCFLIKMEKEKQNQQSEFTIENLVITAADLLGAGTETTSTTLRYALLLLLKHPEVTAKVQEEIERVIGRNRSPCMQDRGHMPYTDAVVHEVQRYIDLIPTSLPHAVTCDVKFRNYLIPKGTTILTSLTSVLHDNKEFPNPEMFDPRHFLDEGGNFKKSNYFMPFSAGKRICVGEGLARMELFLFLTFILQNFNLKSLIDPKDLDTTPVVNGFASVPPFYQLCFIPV
# CYP2C19 inhib: blocks human cytochrome P450 2C19. P33261. CYP2C19 Supersomes, luciferin-H EGE luminescence, 30 min. inhibition, % at 5 µM. 96,000 compounds, 21% hits. AID 778;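 active = CYP2C19 inhibition above a set limit at 5 µM in the primary screen, cut at about 50% in these data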;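 also: plate controls were negative control wells for no effect and 2.5 mM tranylcypromine positive control for full effect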
# CYP2C9 inh: human CYP2C9 inhibition; AID 777; inhibition, % at 5 µM; P11712; CYP2C9 Supersomes, luciferin-H conversion, luminescence; 96,000 compounds, 20% hits;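 active = blocking of liver enzyme CYP2C9 beyond about 50% at 5 µM, limit read from the data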
# CYP2C9 activ: activators of human CYP2C9. 96,000 compounds, 1.4% hits. recombinant CYP2C9, luciferin-H conversion, luminescence; stronger effect = higher value; factor 1 = untreated enzyme, 0 = blocked. activation factor at 5 µM. AID 1024. P11712;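 active = activation factor of 2 or more for CYP2C9 at a 5 µM dose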;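 also: 0 = sulfaphenazole-blocked wells and 1 = vehicle-only wells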
# MRP-1 activ: MRP-1 activation; 140,000 compounds, 0.61% hits; viability increase, % at 10 µM; H69AR cells + doxorubicin, viability rescue, CellTiter-Glo;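 active = viability gain under doxorubicin at or above a set limit, the compound median plus 3 SD, cut at about 4.7% in these data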;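 also: MRP-1 overexpressing cells given doxorubicin 25 µM after compound pretreatment; 18-22 h compound pretreatment then 72 h with doxorubicin before readout; 0% = doxorubicin-only wells and 100% = vehicle-treated cells without doxorubicin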
# Starred values were filed as active, the others as inactive; . = no result given.
SMILES,MRP resist rev,CYP2C19 activ,CYP2C19 inhib,CYP2C9 inh,CYP2C9 activ,MRP-1 activ
CCOC(=O)C1CCN(C(=O)C2CCCCC2)CC1,-1.3,0.8,17.9,8.0,0.9,-0.7
CC(=O)n1nc(-c2ccccc2)nc1NCc1ccc(F)cc1,11.5,0.8,16.2,21.5,0.8,0.5
Clc1cccc(CSc2nccn2-c2ccccc2)c1,.,0.3,73.1*,16.1,0.8,1.3
CS(=O)(=O)N(CC(=O)Nc1ccc(CC#N)cc1)c1ccc(C23CC4CC(CC(C4)C2)C3)cc1,.,0.9,11.1,59.0*,0.4,-4.9
Cc1cc2cc(CNC(=O)c3cccc([N+](=O)[O-])c3)ccc2[nH]1,.,.,.,.,.,2.7
S=c1[nH]nc(COc2ccccc2)n1C1CCCCC1,-2.6,0.4,59.7*,33.5,0.7,-1.8
O=C(CSc1nc2cc(Cl)ccc2o1)c1cccs1,15.4,0.4,57.6*,60.2*,0.4,0.1
CCCOc1ccc(CSC(CC(=O)O)C(=O)O)cc1 (stereo unspecified),.,1.1,-10.7,7.6,0.9,-2.4
Cc1ccc(S(=O)(=O)Nc2ccc3c(c2)nc2n3CCN(Cc3ccccc3)C2)cc1,2.8,0.2,82.7*,95.5*,0,-3.5
c1ccc(Nc2cc(-c3ccccc3)nc3ncnn23)cc1,-5.5,0.5,45.3,19.8,0.8,-1.8
COc1ccc(CNc2oc(COc3ccc(Cl)cc3)nc2C#N)cc1,6.6,0.7,30.6,29.3,0.7,-2.5
CN(C)CCCN1C(=O)C(=O)/C(=C(/O)c2ccc3c(c2)OCO3)C1c1ccccn1 (stereo unspecified),8.2,.,.,.,.,.
CCN1CCN(C(=O)c2ccccc2N(Cc2ccccc2)S(=O)(=O)c2ccc(C)cc2)CC1,-20.7,0.3,71.6*,33.1,0.7,-2.2
COc1ccc(-n2c3nc4ccccc4nc3c3c(=N)oc(C)nc32)cc1,.,.,.,.,.,-1.4
N#C/C(=C(/O)COC(=O)Cc1c[nH]c2ccccc12)c1nc2ccccc2[nH]1,-18.8,0.9,9.9,82.2*,0.2,-3.3
Cc1ccccc1S(=O)(=O)Nc1nc2ccccc2nc1N1CCOCC1,23.0,1,4.1,70.5*,0.3,-3.9
Cc1onc(-c2c(Cl)cccc2Cl)c1C(=O)NCc1ccco1,22.4,0.1,89.3*,80.9*,0.2,-0.6
COc1cc2c(cc1OC)C(COc1ccc3c(C)cc(=O)oc3c1)N(C(=O)c1ccco1)CC2 (stereo unspecified),11.0,.,.,.,.,-4.5
Cn1cnnc1SCC(=O)c1ccc2c(c1)OCO2,5.5,1,-0.2,-26.8,1.3,-1.2
Cc1ccc(S(=O)(=O)N2CCN(c3cc4c(cc3[N+](=O)[O-])n(C)c(=O)n4C)CC2)cc1,.,0.2,75.8*,80.6*,0.2,0.3
O=C(c1cc2ccccc2oc1=O)N(c1ccc(Cl)cc1)C1C=CS(=O)(=O)C1 (stereo unspecified),.,.,.,.,.,-3.8
Cc1cccnc1Nc1nc(-c2ccc(O)c(O)c2)cs1,-18.9,0.3,65.6*,76.0*,0.2,-5.7
CCCC(C)C(=O)NCc1ccccc1OC (stereo unspecified),0.0,0.9,14.9,-15.2,1.2,-1.0
CC(=O)N1C(c2ccccc2)CC(=O)OC1c1ccc2c(c1)OCO2 (stereo unspecified),36.4,0.3,68.8*,14.0,0.9,-2.2
Clc1cccc(Cl)c1CSc1cc2c(nn1)-c1ccccc1CC2,.,0.9,8.9,-22.7,1.2,-0.2
SMILES,MRP resist rev,CYP2C19 activ,CYP2C19 inhib,CYP2C9 inh,CYP2C9 activ,MRP-1 activ
CCOc1ccccc1CNC(=O)c1c([N+](=O)[O-])c(C)nn1C,.,.,.,.,.,0.3
CCOc1ccc(N2C(=O)CSC23CCCCC3)cc1,-2.1,0.2,83.8*,31.7,0.7,-3.3
CC(NC(=O)c1ccc(-c2cc(C(F)(F)F)ccc2Cl)o1)c1ccccc1 (stereo unspecified),-4.5,0.9,5.5,-61.6,1.6,-1.5
CC1CC1C(=O)OCC(=O)NCc1ccccc1Cl (stereo unspecified),-20.8,0.1,87.6*,8.1,0.9,-0.6
Cc1ccc(C2C3CSCC=C3C(C#N)=C(N)C2(C#N)C#N)cc1 (stereo unspecified),2.1,0.7,29.3,81.4*,0.2,-4.3
CCCCc1nc(NCC2CCCO2)c(C#N)c2c1COC(C)(C)C2 (stereo unspecified),.,.,.,.,.,-2.9
O=C(/C=C/c1cccc([N+](=O)[O-])c1)Nc1cccc(NC(=O)c2cccs2)c1,.,.,.,.,.,2.4
CCC(=O)c1ccc(N2CCN(C(=O)COc3ccc(F)cc3)CC2)c(F)c1,23.4,0.7,34.4,27.5,0.7,-3.0
COc1ccc(Cl)cc1N(CC(=O)N1CCN(Cc2ccccc2)CC1)S(C)(=O)=O,3.9,0.5,54.8*,11.6,0.9,-1.3
O=C(CCN1CCc2ccccc2C1)Nc1cccc(F)c1,4.3,0.1,91.5*,49.6,0.5,-1.3
CCOC(=O)N1CCN(C(=O)CSc2nc3c(cnn3-c3ccc(C)cc3)c(=O)[nH]2)CC1,-5.2,.,.,.,.,.
Cc1cccc(OCCc2nnc(N)s2)c1C,-8.5,1,-1.4,-5.3,1.1,-0.8
CCCOC(=O)CSC1=C(C#N)C(c2ccccc2OC)C(C#N)C(=O)N1 (stereo unspecified),-6.6,0.6,37.7,41.7,0.6,-0.2
COc1cc(OC)c(OC)cc1CN1CCc2ccccc2C1,-4.5,0.5,52.3*,6.1,0.9,-1.8
O=C(COC(=O)Cc1ccc(S(=O)(=O)N2CCOCC2)s1)NCc1ccc(Cl)cc1,.,0.3,73.3*,86.2*,0.1,0.5
Cc1csc(=N)n1CC(=O)N1CCc2ccccc21,-7.6,1,-0.2,-50.0,1.5,-0.2
O=C(Nc1nc(-c2ccccc2)cs1)c1cccc([N+](=O)[O-])c1,.,0.9,6.1,14.9,0.9,1.9
O=C(COc1ncnc2scc(-c3ccccc3)c12)NC1CCCc2ccccc21 (stereo unspecified),.,.,.,.,.,-0.9
O=C(NCc1ccco1)c1ccccc1NS(=O)(=O)c1ccc(Cl)s1,0.4,1.2,-17.1,97.0*,0,-1.1
O=C1CC(N(Cc2ccco2)C(=O)Nc2ccc(F)cc2)C(=O)N1c1ccc(F)cc1 (stereo unspecified),4.4,0.2,79.7*,52.1*,0.5,-0.9
CC(=O)c1ccc(NC(=O)c2ccn(C(=O)OCC(C)C)n2)cc1,.,.,.,.,.,-1.4
Cc1ccccc1C(=O)NCc1nnc(SCC(=O)N2CCN(c3ccccc3)CC2)n1C,19.7,0.9,12.5,1.0,1,-1.7
CCn1cc(C(=O)OCC(=O)N(C)C2CCS(=O)(=O)C2)c(=O)c2ccc(C)nc21 (stereo unspecified),-25.7,1.1,-7.4,-28.5,1.3,-0.8
CCOC(=O)c1c(C)[nH]c(C(=O)N/N=C\c2ccccc2Cl)c1C,.,.,.,.,.,-5.5
Cc1ccc(-c2cc(C(=O)N/N=C/C=C/c3ccccc3)n[nH]2)s1,.,.,.,.,.,-1.0
O=C(CCNS(=O)(=O)c1cccs1)NCc1cccs1,8.4,0.5,47.3,17.5,0.8,-1.6
Cc1cccc(C(=O)Nc2ccccc2C(=O)OCC(=O)Nc2ccc(C#N)cc2)c1,.,.,.,.,.,-0.5
COc1ccc(S(=O)(=O)Cc2ccc(C(=O)N3CCN(C4CCCCC4)CC3)o2)cc1,3.8,1,1.8,65.7*,0.3,-2.9
